# In ChEMBL document CHEMBL2218924, “A broad activity screen in support of a chemogenomic map for kinase signalling research and drug discovery” (Biochem J, 2013):
# Legend:
# [1] = molecular target: T1, Aurora kinase C (Homo sapiens) (UniProt Q9UQB9); details: at 1 µM
# T1 sequence (whole entry): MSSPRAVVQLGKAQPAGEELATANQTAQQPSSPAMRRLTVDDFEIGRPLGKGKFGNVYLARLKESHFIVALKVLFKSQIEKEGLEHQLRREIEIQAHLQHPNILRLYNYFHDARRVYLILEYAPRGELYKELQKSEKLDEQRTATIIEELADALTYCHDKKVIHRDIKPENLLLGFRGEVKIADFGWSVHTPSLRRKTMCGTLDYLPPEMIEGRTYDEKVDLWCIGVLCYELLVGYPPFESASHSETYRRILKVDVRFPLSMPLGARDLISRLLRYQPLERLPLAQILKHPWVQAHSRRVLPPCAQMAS
# [2] = molecular target: T1, Aurora kinase C (Homo sapiens); details: at 10 µM
# [3] = molecular target: Tyrosine-protein kinase receptor UFO (Homo sapiens) (UniProt P30530); details: at 1 µM
# Tyrosine-protein kinase receptor UFO (Homo sapiens), sequence (P30530 whole entry): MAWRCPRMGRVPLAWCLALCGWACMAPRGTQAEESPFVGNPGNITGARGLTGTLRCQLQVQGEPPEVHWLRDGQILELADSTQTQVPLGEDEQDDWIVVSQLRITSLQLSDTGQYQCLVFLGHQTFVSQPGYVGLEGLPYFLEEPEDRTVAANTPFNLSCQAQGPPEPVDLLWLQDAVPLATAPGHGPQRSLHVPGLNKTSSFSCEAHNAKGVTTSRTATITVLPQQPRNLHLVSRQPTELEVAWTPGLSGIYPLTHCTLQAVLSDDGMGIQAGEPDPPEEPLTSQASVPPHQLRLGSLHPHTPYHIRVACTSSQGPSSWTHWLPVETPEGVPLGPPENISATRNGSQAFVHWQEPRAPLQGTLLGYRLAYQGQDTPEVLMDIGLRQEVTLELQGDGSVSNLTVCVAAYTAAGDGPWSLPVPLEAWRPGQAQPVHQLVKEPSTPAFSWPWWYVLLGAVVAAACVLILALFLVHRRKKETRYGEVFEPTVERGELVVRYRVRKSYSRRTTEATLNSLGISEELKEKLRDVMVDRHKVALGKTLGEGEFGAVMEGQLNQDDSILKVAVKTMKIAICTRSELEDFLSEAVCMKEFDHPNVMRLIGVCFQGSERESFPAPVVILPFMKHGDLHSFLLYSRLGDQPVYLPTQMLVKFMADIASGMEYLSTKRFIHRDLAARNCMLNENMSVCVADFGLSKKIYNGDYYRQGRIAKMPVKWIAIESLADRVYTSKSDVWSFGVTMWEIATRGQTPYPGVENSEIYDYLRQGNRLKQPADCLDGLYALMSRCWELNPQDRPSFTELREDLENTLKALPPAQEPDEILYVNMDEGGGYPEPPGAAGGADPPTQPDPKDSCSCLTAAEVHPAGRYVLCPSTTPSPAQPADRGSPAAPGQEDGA
# [4] = molecular target: Tyrosine-protein kinase receptor UFO (Homo sapiens) (UniProt P30530); details: at 10 µM
# [5] = molecular target: Protein-tyrosine kinase 6 (Homo sapiens) (UniProt Q13882); details: at 1 µM
# Protein-tyrosine kinase 6 (Homo sapiens), sequence (Q13882 whole entry, looked up): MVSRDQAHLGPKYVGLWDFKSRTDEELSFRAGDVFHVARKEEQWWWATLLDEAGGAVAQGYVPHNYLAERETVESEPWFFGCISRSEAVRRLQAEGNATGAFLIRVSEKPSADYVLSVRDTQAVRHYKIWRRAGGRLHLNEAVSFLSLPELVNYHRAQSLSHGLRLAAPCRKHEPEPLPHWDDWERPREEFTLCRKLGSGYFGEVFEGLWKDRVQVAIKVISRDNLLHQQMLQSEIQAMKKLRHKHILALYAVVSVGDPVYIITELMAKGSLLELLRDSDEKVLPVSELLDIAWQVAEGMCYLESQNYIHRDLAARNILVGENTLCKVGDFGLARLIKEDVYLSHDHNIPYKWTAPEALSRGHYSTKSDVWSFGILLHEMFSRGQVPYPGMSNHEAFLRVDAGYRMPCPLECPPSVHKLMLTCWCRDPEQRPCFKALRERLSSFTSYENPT
# [6] = molecular target: Protein-tyrosine kinase 6 (Homo sapiens) (UniProt Q13882); details: at 10 µM
# [7] = molecular target: Tyrosine-protein kinase BTK (Homo sapiens) (UniProt Q06187); details: at 1 µM
# Tyrosine-protein kinase BTK (Homo sapiens), sequence (Q06187 whole entry): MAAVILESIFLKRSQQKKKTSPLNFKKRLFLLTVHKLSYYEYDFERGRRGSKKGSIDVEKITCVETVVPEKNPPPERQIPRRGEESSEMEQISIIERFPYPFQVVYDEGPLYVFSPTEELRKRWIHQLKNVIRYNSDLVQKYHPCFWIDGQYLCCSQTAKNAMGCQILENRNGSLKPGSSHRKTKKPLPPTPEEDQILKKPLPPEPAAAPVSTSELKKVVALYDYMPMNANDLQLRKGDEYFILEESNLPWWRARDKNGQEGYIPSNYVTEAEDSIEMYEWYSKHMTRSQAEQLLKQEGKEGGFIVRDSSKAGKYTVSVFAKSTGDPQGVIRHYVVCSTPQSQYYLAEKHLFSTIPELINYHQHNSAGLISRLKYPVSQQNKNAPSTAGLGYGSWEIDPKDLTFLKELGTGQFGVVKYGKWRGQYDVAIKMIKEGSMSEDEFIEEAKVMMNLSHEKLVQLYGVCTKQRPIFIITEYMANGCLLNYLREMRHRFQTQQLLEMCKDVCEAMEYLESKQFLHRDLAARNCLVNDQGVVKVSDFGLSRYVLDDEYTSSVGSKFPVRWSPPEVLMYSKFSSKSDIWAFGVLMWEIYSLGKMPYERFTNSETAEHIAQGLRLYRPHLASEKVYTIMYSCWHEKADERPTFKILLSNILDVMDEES
# [8] = molecular target: Tyrosine-protein kinase BTK (Homo sapiens) (UniProt Q06187); details: at 10 µM
# [9] = molecular target: Tyrosine-protein kinase Blk (Homo sapiens) (UniProt P51451); details: at 1 µM
# Tyrosine-protein kinase Blk (Homo sapiens), sequence (P51451 2-505 limits assumed): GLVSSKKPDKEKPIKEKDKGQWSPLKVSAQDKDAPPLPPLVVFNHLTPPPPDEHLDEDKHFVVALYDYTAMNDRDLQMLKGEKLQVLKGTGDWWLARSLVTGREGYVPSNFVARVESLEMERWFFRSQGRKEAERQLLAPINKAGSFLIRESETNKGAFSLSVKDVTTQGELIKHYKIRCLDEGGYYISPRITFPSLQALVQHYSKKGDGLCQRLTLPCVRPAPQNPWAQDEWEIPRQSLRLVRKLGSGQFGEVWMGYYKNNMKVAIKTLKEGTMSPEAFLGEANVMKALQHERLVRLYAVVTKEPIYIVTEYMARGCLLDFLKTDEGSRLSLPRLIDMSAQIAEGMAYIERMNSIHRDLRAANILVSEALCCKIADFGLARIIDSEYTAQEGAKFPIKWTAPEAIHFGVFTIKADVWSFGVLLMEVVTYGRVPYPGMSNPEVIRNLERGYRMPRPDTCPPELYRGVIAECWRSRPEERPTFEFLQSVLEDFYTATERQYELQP
# [10] = molecular target: Tyrosine-protein kinase Blk (Homo sapiens) (UniProt P51451); details: at 10 µM
Structure (SMILES),residual activity [1],residual activity [2],residual activity [3],residual activity [4],residual activity [5],residual activity [6],residual activity [7],residual activity [8],residual activity [9],residual activity [10]
COc1cc2ncnc(Nc3ccc(Oc4ccccc4)cc3)c2cc1OC,59%,59%,54%,25%,7%,4%,15%,2%,0%,0%
CC(C)n1cnc2/c(=N/c3cccc(Cl)c3)nc(NCCO)[nH]c21,74%,52%,94%,44%,105%,100%,72%,32%,79%,15%
Oc1n[nH]c2nnc(-c3c(-c4ccccc4)nn4ccccc34)cc12,84%,84%,118%,104%,97%,87%,78%,33%,107%,90%
CO[C@H]1C[C@@H]2CC[C@@H](C)[C@@](O)(O2)C(=O)C(=O)N2CCCC[C@H]2C(=O)O[C@H]([C@H](C)C[C@@H]2CC[C@@H](O)[C@H](OC)C2)CC(=O)[C@H](C)/C=C(\C)[C@@H](O)[C@@H](OC)C(=O)[C@H](C)C[C@H](C)/C=C/C=C/C=C/1C,79%,69%,89%,84%,101%,102%,91%,106%,90%,82%
O=C(Nc1cccc(Nc2cc(Nc3cccc(C(F)(F)F)c3)ncn2)c1)C1CC1,90%,87%,102%,83%,94%,94%,99%,71%,97%,69%
Nc1n[nH]c2nnc(-c3c(-c4ccccc4)nn4ccccc34)cc12,83%,66%,98%,84%,95%,78%,86%,47%,100%,63%
Nc1nc(Nc2ccc(S(N)(=O)=O)cc2)nn1C(=S)Nc1c(F)cccc1F,-2%,0%,3%,2%,49%,8%,79%,27%,7%,0%
Cc1ccc(S(=O)(=O)/C=C/C#N)cc1,93%,90%,107%,94%,107%,106%,98%,96%,108%,117%
Cc1nc2cc3nc(-c4cccs4)cnc3cc2n1C,102%,42%,87%,68%,109%,98%,93%,83%,100%,48%
COc1ccc(CNc2nc(N(CCO)CCO)nc3c2ncn3C(C)C)cc1,75%,85%,92%,75%,104%,101%,88%,86%,96%,83%
O=C1NC(=O)/C(=C/c2ccc3c(c2)OC(F)(F)O3)S1,110%,80%,98%,84%,110%,104%,86%,95%,119%,94%
N#C/C(=C(\N)Sc1ccc(N)cc1)c1ccccc1C(F)(F)F,84%,83%,96%,73%,105%,114%,91%,93%,90%,79%
COc1cc2ncnc(Nc3ccc(O)c(Br)c3)c2cc1OC,45%,10%,36%,17%,18%,1%,80%,33%,21%,3%
Oc1ccc(-c2nc(-c3ccc(F)cc3)c(-c3ccncc3)[nH]2)cc1,113%,95%,121%,83%,49%,5%,108%,77%,109%,44%
O=C1NC(=O)c2cc(Nc3ccc(F)cc3)c(Nc3ccc(F)cc3)cc21,92%,73%,94%,81%,89%,48%,86%,87%,98%,38%
CC(=O)c1ccc(N2CCOCC2)cc1O,106%,84%,110%,85%,108%,107%,91%,–,–,–
CNc1cc2c(Nc3cccc(Br)c3)ncnc2cn1,85%,64%,75%,69%,69%,53%,98%,83%,103%,65%

Structure (SMILES),residual activity [1],residual activity [2],residual activity [3],residual activity [4],residual activity [5],residual activity [6],residual activity [7],residual activity [8],residual activity [9],residual activity [10]
O=Nc1c(-c2c(O)[nH]c3ccccc23)[nH]c2ccccc12,61%,49%,17%,8%,91%,23%,31%,4%,11%,0%
Nc1ccc2ncnc(NCCc3ccc(Oc4ccccc4)cc3)c2c1,89%,87%,72%,33%,95%,79%,95%,94%,68%,18%
CCN(CC)C(=O)c1ccc(Nc2nc(OCC3CCCCC3)c3nc[nH]c3n2)cc1,1%,2%,27%,7%,54%,11%,34%,-2%,20%,1%
Oc1c2ccccc2c2c3c(cccc13)N=N2,9%,4%,50%,17%,95%,95%,88%,57%,97%,45%
Oc1ccc(Nc2nc(-c3ccc(Cl)cc3)cs2)cc1,90%,92%,114%,80%,107%,102%,95%,84%,111%,86%
CC#CC(=O)Nc1cc2c(Nc3ccc(F)c(Cl)c3)ncnc2cn1,99%,73%,82%,74%,99%,97%,47%,16%,82%,49%
NC(=O)c1ccc2[nH]c(-c3ccc(Oc4ccc(Cl)cc4)cc3)nc2c1,72%,79%,107%,70%,102%,103%,89%,86%,103%,77%
O=C1Nc2cc(Br)ccc2/C1=C1/Nc2ccccc2/C1=N\O,74%,76%,52%,39%,90%,102%,1%,0%,1%,5%
CC(C)n1cnc2c(NCc3ccccc3)nc(NCCCO)nc21,95%,89%,105%,75%,89%,82%,93%,94%,78%,71%
CCOc1cc2ncnc(Nc3cccc(Br)c3)c2cc1OCC,98%,52%,66%,31%,18%,2%,72%,28%,17%,3%
C[C@@H](N)[C@H]1CC[C@H](C(=O)Nc2ccncc2)CC1,96%,72%,102%,103%,97%,89%,101%,104%,92%,100%
Ic1cccc(CSc2nnc(-c3ccncc3)o2)c1,79%,74%,74%,60%,105%,96%,79%,95%,87%,61%
O=C1Nc2ccccc2/C1=C1/Nc2ccccc2/C1=N\OCCC(O)CO (configuration not stated),43%,30%,12%,5%,56%,53%,12%,-2%,4%,0%
CO[C@H]1[C@@H](OC)C[C@H](C)[C@@H](OC)C2=CC(=O)C=C(NC(=O)/C(C)=C/C=C/[C@H](OC)[C@@H](OC(N)=O)/C(C)=C/[C@@H]1C)C2=O,76%,90%,104%,77%,109%,106%,83%,101%,90%,78%
COc1cccc(-c2cc(=O)c3ccccc3o2)c1N,99%,94%,119%,111%,105%,105%,94%,100%,114%,103%
O=c1cc(-c2cccc3c2Sc2ccccc2S3)oc(N2CCOCC2)c1,102%,92%,102%,86%,109%,96%,87%,80%,101%,76%
